PGE2 EP2 inh = human EP2 receptor antagonists, primary screen, TR-FRET cAMP, C6 glioma cells; inhibition, % at 25 µM; AID 1422, 2008; Prostaglandin E2 receptor EP2 subtype (Homo sapiens), P43116; C6 glioma cells expressing human EP2; cells stimulated with saturating PGE2; hit rate 0.52% among 260,000;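 active = percent inhibition above 40 after rounding to a whole number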;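 also: rat C6 glioma host cells with rolipram phosphodiesterase inhibitor present; the protocol text gives 20 µM as final concentration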
Target sequence (P43116 whole entry, looked up): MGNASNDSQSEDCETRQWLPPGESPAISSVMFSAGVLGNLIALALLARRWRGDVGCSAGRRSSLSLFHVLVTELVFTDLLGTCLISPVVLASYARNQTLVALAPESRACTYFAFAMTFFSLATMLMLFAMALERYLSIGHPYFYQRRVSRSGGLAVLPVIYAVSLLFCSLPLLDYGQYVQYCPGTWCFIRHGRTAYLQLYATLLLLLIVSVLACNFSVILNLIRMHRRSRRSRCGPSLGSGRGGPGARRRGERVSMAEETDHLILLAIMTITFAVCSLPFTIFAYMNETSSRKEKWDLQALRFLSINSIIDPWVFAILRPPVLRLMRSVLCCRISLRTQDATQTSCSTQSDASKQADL
RAM inhibit = inhibitors of the yeast RAM network, primary screen, dse1pr::URA3 reporter, 5-FOA selection. inhibition, % at 50 µM. hit rate 1.8% among 190,000. S. cerevisiae dse1pr::URA3 reporter, 5-FOA growth OD615, 2 d; analog-sensitive cbk1-as2 kinase mutant strain;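 active = inhibition above a set limit, 3 SD over mean compound inhibition, cut at about 8.4% in these data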;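 also: inhibition rescues growth on 5-FOA so higher OD means more RAM inhibition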
EP2 mod = EP2 receptor modulators, cAMP readout, primary screen, cell-based, HTRF cAMP, PGE2 stimulation; hit rate 0.83% among 260,000; EP2-expressing cells, cAMP HTRF FRET, PGE2 co-stimulation; induction, % at 25 µM;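 active = compounds whose cAMP rise, as percent of the full-agonist control response, exceeds 60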;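 also: rat C6 glioma line stably carrying human EP2 under a CMV promoter; the protocol text gives 20 µM as final concentration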
PG9 Ab binder = binders of HIV-1 gp120 antibody PG9, primary screen, biochemical, TR-FRET; HIV-1 gp120 / PG9 antibody interaction; hit rate 0.43% among 360,000; inhibition, % at 6.7 µM; TR-FRET gp120-PG9 antibody binding; in the data active = inhibition above about 8.5%
SKN-1 block = suppressors of acrylamide-induced Pgst-4::GFP reporter in worms, primary screen, SKN-1 inhibitor project, whole organism, uHTS, GFP/RFP fluorescence ratio, strain VP596. C. elegans VP596 Pgst-4::GFP/RFP ratio, 24 h. inhibition, % at 21.8 µM. hit rate 0.49% among 360,000. AID 624304, 2012;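 active = interference check ratio from 0.5 to 1.5 plus GFP to RFP signal ratio inhibition reaching or exceeding a fixed threshold, cut at about 30% in these data, passing the limit was not always enough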
Rev-erbA mod = modulators of Rev-erb alpha DNA binding, primary screen, biochemical, FITC-DNA, fluorescence polarization, uHTS; hit rate 0.79% among 370,000; AID 1259318, 2017; activity, % at 10 µM; Rev-erbα–FITC-DNA binding, 90 min;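 active = activity above about 14%, limit read from the data; passing the limit was not always enough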
EP2 confirm = cAMP induction in EP2, EP4, beta2-AR and parental cells, confirmation, counter-screen for EP2 modulator project, cell-based, five parallel assays, C6 glioma, HEK293 | shares compounds with EP2 mod | cAMP HTRF induction; plus low (about EC15) PGE2 agonist | calls only at 20 µM (by protocol) | hit rate 47% among 1,300;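 active = cAMP induction above 50% in the main assay while under 30% in all four parallel counter assays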;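 also: rat C6 glioma cells stably expressing human EP2 receptor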
Hits are given with their value. Hits are enriched below; roughly 2.9% of the tested compounds scored in any of these assays.

Cc1ccc(C2CC(c3cccs3)=NN2C(=O)c2ccc(Br)o2)cc1 (stereo not drawn) was read as PGE2 EP2 inh inactive, RAM inhibit inactive, EP2 mod inactive, PG9 Ab binder inactive, SKN-1 block inactive, Rev-erbA mod inactive and EP2 confirm inactive.
Screening CCn1ncc(Cl)c1C(=O)Nc1cc(Cl)ccc1Cl returned PGE2 EP2 inh inactive, RAM inhibit inactive, EP2 mod 69.9, PG9 Ab binder inactive, SKN-1 block inactive, Rev-erbA mod inactive and EP2 confirm active.
For Clc1ccc(Cn2c(/C=C/c3ccco3)nc3ccccc32)cc1 the results were PGE2 EP2 inh inactive, RAM inhibit inactive, EP2 mod 68.8, PG9 Ab binder inactive, SKN-1 block inactive, Rev-erbA mod inactive and EP2 confirm active.
For CC1CN(c2nc3c(c(=O)[nH]2)CCN(Cc2ccccc2O)C3)CC(C)O1 (stereo not drawn) the results were EP2 mod inactive.
`COc1ccc(-c2cc(C(=O)OCC(C)=O)c3cc(Br)ccc3n2)cc1` gave PGE2 EP2 inh inactive and EP2 mod inactive.
For CCSc1nc2sc3c(c2c(=O)n1CC)CC(C)(C)OC3 the results were PGE2 EP2 inh inactive, RAM inhibit inactive, EP2 mod inactive, PG9 Ab binder inactive, SKN-1 block inactive, Rev-erbA mod inactive and EP2 confirm inactive.
Screening COc1cccc(C(NC(=O)c2nccc3ccccc23)c2nccn2C)c1OC (stereo not drawn) returned PGE2 EP2 inh inactive and EP2 mod inactive.
Cc1cccc(-c2nc(-c3ccncc3)no2)c1 was read as PGE2 EP2 inh inactive, EP2 mod inactive, PG9 Ab binder inactive, SKN-1 block inactive and Rev-erbA mod inactive.
`Cn1cccc1/C=C1\Cc2ccccc2C1=O` gave PGE2 EP2 inh inactive, RAM inhibit inactive, EP2 mod inactive, PG9 Ab binder inactive, SKN-1 block inactive and Rev-erbA mod inactive.
For CC(C)NC(=S)N/N=C1\CCCCC1C1CCCCC1 (stereo not drawn) the results were PGE2 EP2 inh inactive, RAM inhibit inactive, EP2 mod 80.5, PG9 Ab binder inactive, SKN-1 block inactive, Rev-erbA mod inactive and EP2 confirm active.
Screening O=C1c2ccccc2OC2(C=Cc3ccccc3O2)N1Cc1ccccc1 (stereo not drawn) returned RAM inhibit inactive, EP2 mod 76.5, PG9 Ab binder inactive, SKN-1 block 39.9, Rev-erbA mod inactive and EP2 confirm active.
`CCc1ccc(-c2cc(C(=O)N/N=C/c3ccccn3)[nH]n2)cc1` gave PGE2 EP2 inh inactive, RAM inhibit inactive, EP2 mod inactive, PG9 Ab binder inactive, SKN-1 block inactive and Rev-erbA mod inactive.
For COC(=O)c1ccc(OC)c(CSc2nnc(COc3ccccc3)o2)c1 the results were PGE2 EP2 inh inactive, RAM inhibit inactive, EP2 mod inactive, PG9 Ab binder inactive, SKN-1 block inactive and Rev-erbA mod inactive.
Screening COc1ccc(OC)c(C(=O)c2coc3ccc(OCC(=O)O)cc23)c1 returned PGE2 EP2 inh inactive, RAM inhibit inactive, EP2 mod 65, PG9 Ab binder inactive, SKN-1 block inactive, Rev-erbA mod inactive and EP2 confirm inactive.
For COc1ccc(-c2csc3nc(C)nc(N4CCC(C)CC4)c23)cc1OC the results were PGE2 EP2 inh inactive, RAM inhibit inactive, EP2 mod 69.7, PG9 Ab binder inactive, SKN-1 block inactive, Rev-erbA mod inactive and EP2 confirm inactive.
`COc1ccc(OC)c(S(=O)(=O)N2CCC(C(=O)NCc3ccc(C)cc3)CC2)c1` gave PGE2 EP2 inh inactive and EP2 mod inactive.
Cc1cc2ccccc2nc1SCC(=O)NC1CCCCC1 was read as PGE2 EP2 inh inactive, RAM inhibit inactive, EP2 mod 70.3, PG9 Ab binder inactive, SKN-1 block inactive, Rev-erbA mod inactive and EP2 confirm inactive.
CC(C)n1c(=O)oc2cc(S(=O)(=O)NC3(c4ccccc4)CC3)ccc21 was read as PGE2 EP2 inh inactive and EP2 mod inactive.
